# Source: ChEMBL document CHEMBL3988442, “University of Dundee, Small-Polar-MMV Screening Library” (2021)
# Results with a measured potency or affinity are listed apart.
# Target: Protein translocase subunit SecA (Escherichia coli (strain K12)) (UniProt P10408)
# Assay: Assay to Identify E. coli SecA ATPase Inhibitors
# Format: functional
# Set-up: scale not given: direction of the effect not stated beside the values
# Settings: 30 µM
# Chain of Protein translocase subunit SecA (Escherichia coli (strain K12)) (P10408 whole entry): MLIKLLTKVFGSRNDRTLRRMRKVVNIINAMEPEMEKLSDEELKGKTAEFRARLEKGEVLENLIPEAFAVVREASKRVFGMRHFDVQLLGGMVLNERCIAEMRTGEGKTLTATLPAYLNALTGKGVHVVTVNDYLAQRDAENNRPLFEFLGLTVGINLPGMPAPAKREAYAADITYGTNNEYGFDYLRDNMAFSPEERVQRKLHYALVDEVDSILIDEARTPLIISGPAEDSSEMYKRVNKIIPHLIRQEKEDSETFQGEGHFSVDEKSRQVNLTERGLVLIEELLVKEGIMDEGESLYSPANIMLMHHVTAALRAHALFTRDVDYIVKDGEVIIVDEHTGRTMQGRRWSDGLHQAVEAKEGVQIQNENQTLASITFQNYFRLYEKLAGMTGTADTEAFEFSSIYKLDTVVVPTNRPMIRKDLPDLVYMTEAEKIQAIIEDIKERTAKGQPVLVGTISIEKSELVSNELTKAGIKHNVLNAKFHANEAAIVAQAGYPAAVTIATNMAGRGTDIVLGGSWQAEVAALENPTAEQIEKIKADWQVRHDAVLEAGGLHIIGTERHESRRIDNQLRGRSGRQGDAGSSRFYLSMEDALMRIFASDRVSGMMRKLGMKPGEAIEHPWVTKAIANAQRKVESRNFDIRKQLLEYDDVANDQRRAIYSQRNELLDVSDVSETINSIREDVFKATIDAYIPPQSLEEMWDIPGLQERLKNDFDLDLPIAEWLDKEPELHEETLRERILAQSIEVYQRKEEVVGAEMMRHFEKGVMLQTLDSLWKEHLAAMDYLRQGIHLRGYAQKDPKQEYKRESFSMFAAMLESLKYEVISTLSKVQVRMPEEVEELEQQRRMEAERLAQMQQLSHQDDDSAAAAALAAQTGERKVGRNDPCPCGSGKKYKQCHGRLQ
row,SMILES,Percent Effect [%]
1,CN(C)CC1(O)CCN(S(=O)(=O)c2ccc(F)cc2)C1 (stereo not given),-4.76
2,CCc1noc(C(C)N2CCN(Cc3nc(C)c(C)o3)CC2)n1 (stereo not given),-2.85
3,CS(=O)(=O)CCC(=O)NC1(c2cccc(Br)c2)CC1,-2.11
4,Fc1cccc(CN2CCC(c3n[nH]c4ncccc34)CC2)c1F,-3.7
5,CN(C)C(=O)CN1CCC2(CCN(Cc3nccs3)CC2)C1=O,-0.585
6,CCc1nnc2n1CCN(C(=O)C(C)COCc1ccccc1)C2 (stereo not given),-1.9
7,Cc1ccc(N2CC3(COCCN(Cc4cccnc4)C3)OCC2=O)s1 (stereo not given),-6.13
8,Cc1nc(C)n(CC2CN(Cc3cccnc3)CCO2)n1 (stereo not given),-3.52
9,COc1ccc(C2=CCN(C(=O)CN(C)CC(C)C#N)CC2)cc1 (stereo not given),-8.6
10,CC(NC(=O)Cn1cccn1)c1ccc2c(c1)OCCCO2 (stereo not given),-2.38
11,CCn1cnnc1CNC(=O)N1CCN(Cc2ccccc2)CC1,-4.19
12,NC(=O)Nc1cccc(Oc2ccccn2)c1,-0.17
13,Cc1ccc(CN(Cc2ccccn2)C2CC(C)(C)NC(C)(C)C2)s1,-1.39
14,CC(C)c1nccn1CCCNC(=O)c1ccc(-c2cncnc2)nc1,-0.347
15,Cc1nc(CN2CCN(CC(=O)Nc3c(C)cccc3C)CC2)no1,-3.96
16,c1cnn(Cc2nnc(C3CCN(C4CCOCC4)CC3)n2C2CC2)c1,-7.04
17,CCc1noc(CN2CCCC2c2noc(C3CC3)n2)n1 (stereo not given),0.214
18,Fc1ccc(OCCCN2CCOC(Cn3cncn3)C2)cc1 (stereo not given),-1.31
19,CS(=O)(=O)NCCCN1CCCCC1c1cc2ccccc2[nH]1 (stereo not given),-6.23
20,CCC1=N[C@@]2(CC[C@@H]3CN(Cc4ccc(Cl)cc4)C[C@@H]32)C(=O)N1,-2.1

row,SMILES,Percent Effect [%]
1,NC(=O)C1(c2cnccn2)CCCN1Cc1cc2ccccc2o1 (stereo not given),-2.52
2,CS(=O)(=O)N1CCCCCC1C1CCN(c2ncccc2C#N)CC1 (stereo not given),-0.308
3,CC(C)CN1Cc2c(C(=O)N(C)C)ncn2-c2ccccc2S1(=O)=O,-3.52
4,CC(C)N1CCC(Cc2cncc(-c3ccccc3C(=O)O)n2)CC1,-3.85
5,O=C(c1ccsc1)N1CC[C@H]2C[C@@H](c3nnc(C4CC4)o3)O[C@@H]2C1,-1.93
6,Cn1nnc2c1C(COCC1CC1)CN(C(=O)Cc1ccsc1)C2 (stereo not given),-5.15
7,Cc1noc(C)c1CN1CC[C@@H](OCC2CC2)[C@@H](Cc2ccccc2)C1,-3.38
8,Cc1ccc(CC2CCCN2CC(=O)NCc2ccccn2)cc1 (stereo not given),-7.47
9,CCCC1CCCN(Cc2csc(-c3cnn(C)c3)n2)CC1 (stereo not given),-2.48
10,COc1c(CNCC(O)c2cccc(F)c2)c(C(C)C)nn1C (stereo not given),2.75
11,CC(NC(=O)NCCCO)c1ccc2c(c1)OCCO2 (stereo not given),-1.5
12,Cc1c(C2CCCN(C(=O)C3CC3)C2)n2c(nc1=O)CCC2 (stereo not given),-7.83
13,CCn1cc(CN2CCCn3nc(CCC(=O)NCCO)cc3C2)cn1,-3.01
14,Fc1ccc2[nH]c(C3CCCN3CCc3ccccn3)nc2c1 (stereo not given),-0.354
15,O=C(CCc1cscn1)N1CCCC1c1noc(C2CC2)n1 (stereo not given),-5.78
16,CCn1c(CN2CCCN(C(=O)OC)CC2)nc2c(F)cccc21,-2.85
17,Cc1nc(C)n(CC2CN(Cc3cccc(C(N)=O)c3)CCO2)n1 (stereo not given),-1.88
18,O=C(C1CC(=O)N(C2CCCC2)C1)N1CCN(CCn2cccc2)CC1 (stereo not given),-3.53
19,CCN(Cc1nc2c(cnn2C)c(=O)[nH]1)c1ccc(OC)c(OC)c1,-2.86
20,NC(=O)C1CCN(Cc2cccc(NC(=O)c3ccsc3)c2)CC1,-6.14
